In general, Inhibition refers to the drop in the measured response relative to a control, in per cent.

Our source for the Inhibition values is ChEMBL document CHEMBL4513160, “CO-ADD screening of MMV (CH) - Small Polar Library”.

The whole screen tested about 18,000 compounds, of which fewer than 10 showed an effect of 50% or more. These entries were drawn from the full list.

The assay deals with Pseudomonas aeruginosa. Put plainly: Antibacterial activity against Pseudomonas aeruginosa PAO397 [PAO1 d(mexAB-oprM) d(mexCD-oprJ) d(mexEF-oprN) d(mexJKL) d(mexXY) d(opmH)] (CO-ADD:GN_211); MIC in CAMBH media using NBS plates, by OD(600). The conditions noted are these: Concentration 300 ug.mL-1, ASSAY_TEST Inhibition of Bacterial Growth, detection method Absorption (OD600), MEDIA CAMHB, plate type 384well, CORNING #3640, time 18 hr. The class given is functional.
Turning to `O=C(NC(C1CCNCC1)[C@H]1C[C@H](O)C1)C1(CO)CC1` (some centres undefined), the Inhibition came to 10.73%. In the case of `CCN(Cc1[nH]cnc1C)C1CCS(=O)(=O)C1` (centres undefined) it was 6.36%; in that of `COCCNCCNC(=O)c1ccc(Cl)c(C)c1`, -10.19%.

`COC(=O)CCCC(=O)N1CCC2(CCCC2)C1`: the Inhibition is recorded as 14.7%.

Take `CC(O)CN(C)c1ncc(Br)cn1` (centres undefined): the Inhibition is reported as -40.03%. On to `CCC(C)NC(=O)N1CCCN(C2CC2)CC1` (centres undefined), for which the Inhibition was 16.96%.

Take `CCC[C@H]1CN(C(=O)c2csc(NC)n2)C[C@@H]1N`: the Inhibition is given as 2.64%.

Take `COc1ccc(C)c(NC(=O)N(C)CCN(C)C)c1`: the Inhibition is on record as -15.47%. Take `COC(=O)CNc1ccc2ccn(C)c(=O)c2c1`: the Inhibition was 13.73%.

Regarding `CN1CCOC(C(=O)Nc2ncc(Cl)s2)C1` (centres undefined), the Inhibition is reported as -8.17%. Regarding `COCCn1ccnc1CN1CCN(C)C(CO)C1` (centres undefined), the Inhibition is on record as -3.82%. In the case of `Cn1nc(C(=O)NCc2cc(Cl)ccn2)ccc1=O`, the Inhibition is on record as -9.69%. In the case of `c1ccc(C/N=C2/CCCCCN2)nc1`, the Inhibition is reported as 23.32%.

Take `CN(C)[C@@H]1CN(C(=O)c2ncccn2)C[C@H]1CO`: the Inhibition was 3.69%.

Regarding `OCc1ccncc1NCC1CCOCC1`, the Inhibition is 8.94%. For `CC(=O)NCc1cn2c(C)cccc2n1`, the Inhibition is reported as -5.3%. Take `CC(C)c1nc(CN(CCO)Cc2nccn2C)co1`: the Inhibition is given as -7.36%. On to `c1nsnc1-c1nc(C2CCCO2)no1` (centres undefined), for which the Inhibition is given as -21.13%. Turning to `COc1ccc(C(=O)N2C[C@@H](CO)[C@H](N(C)C)C2)cn1`, the Inhibition is recorded as -8.8%. In the case of `NC(=O)CCC1CCNCC1` it was -8.79%; in that of `CC1COCCN1Cc1cn2ccccc2n1` (centres undefined), 15.25%.

In the case of `CC(C)C(=O)Nc1ccc(N2CCOCC2)nc1`, the Inhibition is recorded as 4.38%.

Take `CCCNC(=O)C1CCN(c2ncccc2C#N)CC1`: the Inhibition is recorded as -18.27%. In the case of `CCNC(=O)CSc1nc(C)c(C)n1CCOC` it was 3.04%. As to `CN1CCC(CN(C)S(=O)(=O)c2ccccc2)CC1`, the Inhibition turned out to be -25.1%. In the case of `CCc1ccc(CN2Cc3cnn(CCO)c3C2)nc1` it was 18.58%; in that of `CN(Cc1ccccc1)C(=O)NC1CCCCNC1=O` (centres undefined), -2.06%.

As to `COCCCn1c(SC2CCCCNC2=O)n[nH]c1=O` (centres undefined), the Inhibition came to -25.74%. Take `NCc1cc2c([nH]c1=O)CCCC2`: the Inhibition was 4.51%.

In the case of `Cn1cccc1CNCCNC(=O)c1ccn[nH]1`, the Inhibition is recorded as -19.28%. Take `c1ccc2[nH]c(NCC3CCCO3)nc2c1` (centres undefined): the Inhibition was -27.33%.

Turning to `CC1CN(c2cc(CN)ccn2)CCO1` (centres undefined), the Inhibition is 10.77%.

For `CCN1CCN(CC(=O)Nc2ccc(C)cc2C)CC1`, the Inhibition is -4.07%. Consider `N#Cc1ccc(CN)cc1F`, for which the Inhibition is 2.48%. Regarding `Cc1nn(C)c(C)c1CCC(=O)NC1CCCNC1=O` (centres undefined), the Inhibition is 6.16%.

With `O=C(c1cccc(-n2cccn2)n1)N1CCCC1`, the Inhibition is on record as 17.03%. In the case of `CN(C)c1ncccc1CNC(=O)COCC1CC1`, the Inhibition is -2.02%. Take `CC(C)(C)C(=O)Nc1ccc(N2CCNC(=O)C2)cc1`: the Inhibition was 7.8%.

Take `CN(c1ccccc1C(N)=O)S(=O)(=O)c1cccs1`: the Inhibition is -71.82%.

As to `CC(C)CC(NCCS(C)(=O)=O)c1ccccn1` (centres undefined), the Inhibition was 6.01%.

With `NC1CCCN(c2noc(-c3ccccc3)n2)CC1` (centres undefined), the Inhibition is 0.95%. On to `Cc1cc(=O)n(C)cc1NC(=O)CCc1ccccn1`, for which the Inhibition is given as 1.98%. As for `COc1ccc(C(=O)NCc2ccccn2)cc1F`, the Inhibition is given as -44.49%. Turning to `COc1cccc(CN(C)CCN(C)C)c1OC`, the Inhibition is 12.2%. For `Cc1ccccc1OCCN1CCC(C(N)=O)CC1`, the Inhibition came out at 0.98%. `NCC1CCCOC1` (centres undefined): the Inhibition is on record as 10.08%. Regarding `CC(C)(C)SCC(=O)Nc1ccc(CS(N)(=O)=O)cc1`, the Inhibition is listed as -2.55%. With `O=C1CC(N2CCN(Cc3ccccc3)CC2)C(=O)N1` (centres undefined), the Inhibition is recorded as -12.59%. As to `COCCN(C)C(=O)Nc1cccc(C)n1`, the Inhibition came out at -9.37%.

Take `Cc1cc(C)cc(OCC(=O)N2CCNCC2)c1`: the Inhibition was found to be -0.07%.

Regarding `Nc1ccc(CN2CCN(CC(F)(F)F)CC2)cn1`, the Inhibition is reported as -9.81%. Regarding `COc1cc(CCCN)cc(OC)c1O`, the Inhibition worked out at 4.59%. For `c1ccc(C2=NCCN2)nc1`, the Inhibition was determined as 8.57%. Take `CC(C#N)CNC(=O)c1c(O)cc(F)cc1F` (centres undefined): the Inhibition amounted to 13.91%. Regarding `CC1CCN(C(=O)NCCS(=O)(=O)C(C)(C)C)C1` (centres undefined), the Inhibition turned out to be 10.36%. With `CN1Cc2cccn2CC1CNC(=O)NC1CCCC1` (centres undefined), the Inhibition is listed as -13.25%.

In the case of `COc1ccc(CNc2ccncc2F)cc1C#N`, the Inhibition stood at -8.23%. Turning to `CC(C)(C)c1noc(CN2CCSCC2)n1`, the Inhibition stood at -15.23%. The same measure for `Cn1ccnc1SCCNCC1(O)CNCCOC1` (centres undefined): 1.72%; for `CC(C)n1nccc1NC(=O)CN(C)Cc1ccco1`: 9.78%.

On to `CC(CO)Sc1ccc(S(=O)(=O)C(F)F)cc1` (centres undefined), for which the Inhibition is given as 16.44%. For the compound `NCc1nc2c(s1)CCCC2`, the Inhibition worked out at -13.62%. In the case of `COc1cc(F)c(S(=O)(=O)N(C)CC(N)=O)cc1OC` it was 33.48%; in that of `CNc1ccc(N2CCOCC2)nc1`, -26.42%; in that of `c1cn(-c2cc(N3CCSCC3)ncn2)cn1`, 8.05%.

In the case of `CC(CC(=O)N1CC[C@H](O)C1)c1cccc(F)c1` (some centres undefined), the Inhibition came out at -15.14%. As for `CN1CCN(C(N)=O)C(c2ccccc2)C1` (centres undefined), the Inhibition was 4.12%. As to `COc1ccc(Br)c(S(=O)(=O)N(C)C)c1`, the Inhibition turned out to be -20.8%.

On to `CC(C)N(CCOc1ccccc1C#N)CC(N)=O`, for which the Inhibition is -27.27%.
